Sampled rows, rich in hits. Any-hit rate of the full collection: about 17%.
ATXN viability – Viability Counterscreen for Primary qHTS for Inhibitors of ATXN expression | S2 cells (HEK-293 line with an ATXN2-luciferase reporter) viability, CellTiter-Fluor protease fluorescence, 24 h | Potency, µM (highest dose often 56.7 µM), most hits filed as cytotoxic | actives 0.49% (n = 400,000); also: nearly all actives have a fitted effect of over 40% in size
DT40 TDP1 CPT – qHTS for Inhibitors of human tyrosyl-DNA phosphodiesterase 1 (TDP1): qHTS in cells in presence of CPT; Potency, µM (top dose mostly 46.2 µM), without a hit: at the highest dose activity change, negative = growth inhibition, hits mostly inhibitors; actives 12% (n = 420,000); chicken DT40 Tdp1-/-;hTDP1 cells + 20 nM CPT, ATP luminescence, 48 h; also: % is scaled to controls: 0 for no effect and ±100 for the full control effect; nearly all actives have a fitted effect of over 55% in size
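Chicken DT40 Tdp1-/- cells complemented with human TDP1, 400 cells/well, exposed to compounds plus 20 nM camptothecin for at least 48 h at 37 C; viability read as ATP content by CellTiter-Glo luminescence.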
HepG2 viability – qHTS for Inhibitors of TGF-b: Cytotox Counterscreen; actives 0.76% (n = 410,000); Potency, µM (series often up to 46.1 µM), without a hit: at the highest dose activity change, negative = cytotoxicity, actives largely listed as cytotoxic; HepG2 CAGA-GFP viability, ATP luminescence, 18 h
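HepG2 CAGA-GFP cells (1000/well, DMEM with 1% FBS) received compound, then TGF-beta at 500 pg/mL final, and were incubated 18 hours at 37 degrees C. Viability was read by CellTiter-Glo luminescence. Media-only wells were set as complete cell-killing and DMSO as no toxicity.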
TGFb inhibitor – qHTS for Inhibitors of TGF-b; Potency, µM (doses to about 46.1 µM), for inactives: top-dose activity, negative = inhibition, usual class: inhibitors; AID 588855, 2011; HepG2 CAGA-GFP TGF-b/SMAD3 reporter, GFP fluorescence, 18 h; TGF-beta stimulated, 500 pg/mL final; actives 1.2% (n = 410,000); also: % is scaled to controls: 0 for no effect and ±100 for the full control effect; nearly all actives have a fitted effect of over 65% in size
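TGF-beta reporter screen: HEPG2 CAGA-GFP, 1% FBS, 500 pg/mL TGF-beta final, 18 h; per-cell GFP summed per well; curves fitted and categorized by class.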
ATXN2 expr inh – Primary qHTS for Inhibitors of ATXN expression | HEK-293 ATXN2-luciferase reporter, luminescence, 24 h | Potency, µM (titrated, usually from 57 µM), for the others: at the top dose activity change, negative = inhibition, hits mostly inhibitors | actives 0.72% (n = 360,000) | AID 1745845, 2022; also: % is scaled to controls: 0 for no effect and ±100 for the full control effect; nearly all actives have a fitted effect of over 55% in size
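ATXN2-luciferase reporter cells (luciferase flanked by upstream and downstream ATXN2 gene portions) were treated 24 h at 37 °C with compounds at up to 57 uM. SteadyGlo luminescence gave expression; GF-AFC fluorescence gave viability.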
TDP1 cell noCPT – qHTS for Inhibitors of human tyrosyl-DNA phosphodiesterase 1 (TDP1): qHTS in cells in absence of CPT. actives 15% (n = 420,000). Potency, µM (series often up to 46.2 µM), without a hit: at the top dose activity change, negative = growth inhibition, most hits filed as inhibitors. DT40 Tdp1-/- hTDP1 cells, no CPT, ATP luminescence, 48 h; also: % is scaled to controls: 0 for no effect and ±100 for the full control effect; nearly all actives have a fitted effect of over 55% in size
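Compound effects on proliferation are scored in DT40 Tdp1-/-;hTDP1 cells in the absence of CPT. ATP levels (CellTiter-Glo luminescence) are recorded after a ≥48 hr, 37 °C incubation.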
An asterisk follows results filed as active; i = inactive; ? = inconclusive; · = no result given; [ ] = dose if it differs, or a comment. Calls follow the shape of the dose curve; as a rule, active = well fitted curve in the direction sought with a large enough effect; inconclusive = small, poorly fitted or top-dose-only effect, or another doubt; inactive = no such curve, though single readings can be large; an effect the other way counts as inactive or inconclusive. Potency is read from the fitted curve at half-maximal effect.

SMILES | ATXN viability | DT40 TDP1 CPT | HepG2 viability | TGFb inhibitor | ATXN2 expr inh | TDP1 cell noCPT
COc1ccc2nc(C)cc(Nc3ccccc3O)c2c1 | ? | 23.1µM* | -25.8% | ? | · | ?
CCCSc1nsc(NC(=O)CC)n1 | i | -12.8% | -20.2% | ? | 1.2% | ?
Cc1cc(-n2c(C)cc(C(=O)CCl)c2C)no1 | ? | 1.16µM* | 11.2µM* | 8.91µM* | 15.2%[11.3 µM] | 0.92µM*
CCC(C)C(NC(=O)C1CCC(C)CC1)C(=O)NC(C(=O)OC)C(C)C (stereo unspecified) | i | -14.6% | -1.8% | -14.8% | 1.8% | ?
CCc1nnc(NC(=O)c2cc(Cl)ccn2)s1 | i | 2.91µM* | -19.3% | -18.6% | ? | 2.59µM*
CCCCOc1ccc(CNC(=O)C2CCCN(c3nnc(-n4c(C)ccc4C)s3)C2)cc1 (stereo unspecified) | i | ? | -10.9% | ? | 2.6% | ?
CCCCCCCC(=O)N/N=C/c1cccnc1 | i | -21.8% | 6.1% | -0.2% | 10.0% | -2.8%
CCCCn1c(SCC(=O)NCc2ccco2)nc2ccc(N3CCOCC3)cc2c1=O | i | ? | -3.6% | -8.2% | 9.5% | ?
CC1=C(C(=O)OCC2CCCCC2)C(c2ccc(Cl)cc2)CC(=O)N1 (stereo unspecified) | i | ? | 12.6µM* | ? | -29.7% | ?
COc1ccc(S(=O)(=O)N(CC(=O)Nc2ccc(F)c(Cl)c2)c2ccc(C)cc2)cc1OC | ? | · | -37.4% | -17.3% | -18.6% | ·
CCOc1ccc2[nH]c3c(NCCC(C)C)ncnc3c2c1 | i | 25.9µM* | -34.5% | ? | ? | 18.4µM*
CCN1CCN(S(=O)(=O)c2cc(OC)ccc2OC)CC1 | i | 1.0% | -0.6% | 0.0% | -7.8% | 3.1%
CCN(CC(=O)Nc1cccc(OC)c1)c1ncnc2sc(C)c(C)c12 | ? | 20.6µM* | -1.8% | ? | ? | 20.6µM*
CC1(C)CC(=O)C(C=NCCO)=C(O)C1 | i | 18.4µM* | 9.7% | 1.2% | 4.8% | ?
Cn1c(C(c2cc3ccccc3n2C)c2cc3ccccc3n2C)cc2ccccc21 | · | 5.62µM* | -99.7% | ? | · | 3.55µM*
COc1ccc(CCC(=O)Nc2cccc(S(=O)(=O)N3CCCCCC3)c2)cc1OC | i | ? | -30.4% | -22.9% | ? | 14.6µM*
C[C@]12CC[C@H](O)CC1=CCC1C2CC[C@@]2(C)C1CC[C@@H]2NC(=O)[C@@H](N)Cc1cnc[nH]1 (stereo partly specified) | i | -21.0% | 2.8% | -0.6% | -24.1% | ?
Cc1cccc(N2CCN(c3ncnc4onc(-c5ccc(F)cc5)c34)CC2C)c1 (stereo unspecified) | i | 16.4µM* | -24.6% | ? | -8.3% | 14.6µM*
Cc1c(C(=O)N2CCC(C(=O)Nc3ccc(F)c(Cl)c3)CC2)sc2nc[nH]c(=O)c12 | · | -28.6% | -30.2% | -31.2% | · | -28.7%
COC(=O)c1c(NC(=O)c2ccco2)sc(C)c1C | i | -7.5% | -1.6% | -1.0% | 5.0% | -11.4%
Cc1ccc(N2C(=O)N(CC(=O)Nc3cccc(C)c3C)C(=O)C2C)cc1 (stereo unspecified) | i | -24.1% | 15.6% | -1.1% | 9.3% | -26.6%
Clc1cc(Br)ccc1NCc1cccnc1 | i | ? | -5.5% | -6.3% | -30.9% | -8.0%
COc1ccc(/C=N/NC(N)=S)cc1 | i | ? | -1.0% | -3.8% | 13.7% | ?
COCc1cc(N2CCCCC2)nc(-c2ccccc2)n1 | i | 10.3µM* | -14.3% | ? | -34.6%[11.3 µM] | 18.4µM*
COC(=O)c1ccccc1NC(=O)CSc1nnc(-c2cccnc2)n1N | i | -1.0% | -1.6% | 9.9% | -15.9% | 1.2%
SMILES | ATXN viability | DT40 TDP1 CPT | HepG2 viability | TGFb inhibitor | ATXN2 expr inh | TDP1 cell noCPT
CNc1cncc(-c2ccc(OC)cc2)n1 | i | -7.6% | 12.8% | 10.8% | 31.2% | -23.2%
O=C1c2ccccc2C(=O)c2c(O)c(O)cc(O)c21 | ? | ? | -17.3% | -9.2% | 1.0% | ?
CCC(C)(C)C1CCc2[nH]nc(C(=O)NCc3ccccn3)c2C1 (stereo unspecified) | ? | 14.6µM* | -33.2% | ? | ? | 23.1µM*
CCOc1ccc2nc(NC(=O)c3nc(SC(C)C)ncc3Cl)sc2c1 | i | 9.2µM* | -4.5% | -2.7% | 10.5% | 8.2µM*
N#Cc1ccccc1S(=O)(=O)N1CCN(C(=O)CN(Cc2ccco2)Cc2cccs2)CC1 | i | ? | -31.6% | -7.6% | · | 16.4µM*
CCCOc1ccc(-c2nn(-c3ccccc3)cc2C2NC(=O)NC(C)=C2C(=O)OC)cc1 (stereo unspecified) | i | ? | -29.1% | ? | ? | 16.4µM*
O=C(CN1CCCN(Cc2ccccc2Cl)S1(=O)=O)Nc1ccc2c(c1)OCCO2 | ? | ? | -43.8% | -23.7% | -18.8% | -24.9%
C[C@@H]1CN([C@H](C)CO)C(=O)CCCn2nncc2CO[C@H]1CN(C)Cc1cccc2c1OCCCO2 | i | -6.8% | -46.9% | ? | -13.1% | 7.9%
COc1ccc(CCNC(=O)c2cccc3ccccc23)cc1OC | i | 7.2% | -46.2% | -29.9% | -14.3% | 8.3%
COc1ccc(NC(=O)c2nc[nH]c2C(=O)N(C)Cc2ccccc2)cc1 | i | 23.1µM* | -10.4% | -7.0% | -3.1% | ?
Cc1nn(C)c(C)c1NC(=O)CCl | ? | 37.8% | -30.4% | 2.4% | 27.1% | ?
c1cncc(CNc2c3c(nc4nnnn24)CCCC3)c1 | i | -2.5% | -0.9% | -8.4% | 1.4% | 1.5%
O=C(CCn1c(=O)c2cccn2c2cccnc21)N1CCN(c2ccc(Cl)cc2)CC1 | · | 10.3µM* | -20.7% | ? | · | 13µM*
Cc1ccc2cc(C)c3nnc(SCC(=O)N4CCN(C(=O)c5ccco5)CC4)n3c2c1 | i | -26.8% | -17.5% | -12.6% | -9.9% | ?
O=C(CBr)c1ccc(Oc2ccc(C(=O)C[n+]3cccc(Br)c3)cc2)cc1 | · | ? | -4.2% | -7.3% | · | 15.8µM*
O=C(Nc1ccccn1)C1CCN(C(=O)Nc2ccccc2)CC1 | i | -19.0% | 4.7% | -14.7% | 0.3% | -5.4%
C/C(=N\N1CCN(C2c3ccccc3-c3ccccc32)CC1)c1ccco1 | i | -11.0% | -10.8% | -18.7% | -4.8% | -24.8%
CCOC(=O)Cc1csc(NC(=O)c2sc3nc4c(C)cc(C)cc4cc3c2N)n1 | ? | ? | -58.2% | 45.5% | ? | 18.4µM*

Assay outcomes as filed in PubChem.
